Measurements reported in PubChem BioAssay (Tox21).
“And” between values parts separate entries of the source, which are not always exact repeats. Equal values may be shown once. Inconclusive results are not listed. Values without a mark were called inactive. The source made the active and inactive calls. Calls follow the shape of the dose curve; as a rule, active = well fitted inhibition curve with a large enough effect in the repeat runs; inconclusive = weak or mixed curves; inactive = flat fitted curve, though single readings scatter.

Target: Luciferin 4-monooxygenase (Photinus pyralis) (UniProt P08659)
Assay: qHTS assay to identify small molecule inhibitors of firefly luciferase (AID 1224835); also: nearly all actives have a fitted effect of over 25% in size
Details: purified P. pyralis luciferase, luminescence inhibition; series mostly up to 115 µM; activity change, negative = inhibition: at the top concentration
From the text: U.S. Tox21 Program National Center for Advancing Translational Sciences [NCATS] NIH Chemical Genomics Center [NCGC] U.S. Environmental Protection Agency [EPA] National Institutes of Environmental Health Sciences [NIEHS] National Toxicology Program [NTP] U.S. Food and Drug Administration [FDA] Tox21 Assay Overview: Firefly (Photinus pyralis) luciferase is one of the most commonly used transcriptional reporters. Firefly luciferase reporter-gene assays are generally considered one of the most sensitive assay types (Wood, 1995; Wood, 1998). However, it was initially observed, in 1991, by Thompson et al., that compounds that resemble the substrates of firefly luciferase (FLuc) can act as competitive inhibitors of the enzyme, and that these compounds, upon interaction with luciferase in the cell, can actually stabilize the protein and increase its half-life. Previous profiling work by other groups to determine the prevalence of compounds that affect FLuc enzymatic activity (PubChem AID 411) identified that ~3% of the MLSMR library (then at ~72K) inhibited FLuc. […] Thus the Tox21 10K library is profiled for activity against FLuc using a biochemical assay of purified FLuc and KM concentrations of FLuc substrates (D-luciferin and ATP).
These assay plates were then treated with 23nL of compound or DMSO using a Kalypsys pin tool, which allows for delivery of a 6-point interplate titration of each compound to the assay plate (quantitative HTS.) 1 uL of firefly luciferase mix (containing 50 mM Tris acetate, pH 7.6, 0.04 uM P. pyralis luciferase, 0.01% Tween, 0.05% BSA and dH2O) was then delivered by FRD to each well. Luciferase activity was then measured using a ViewLux CCD imager.
% is scaled to controls: 0 for no effect and ±100 for the full control effect; potency is read from the fitted curve at half-maximal effect.

Luciferin 4-monooxygenase (Photinus pyralis), sequence (P08659 whole entry, looked up): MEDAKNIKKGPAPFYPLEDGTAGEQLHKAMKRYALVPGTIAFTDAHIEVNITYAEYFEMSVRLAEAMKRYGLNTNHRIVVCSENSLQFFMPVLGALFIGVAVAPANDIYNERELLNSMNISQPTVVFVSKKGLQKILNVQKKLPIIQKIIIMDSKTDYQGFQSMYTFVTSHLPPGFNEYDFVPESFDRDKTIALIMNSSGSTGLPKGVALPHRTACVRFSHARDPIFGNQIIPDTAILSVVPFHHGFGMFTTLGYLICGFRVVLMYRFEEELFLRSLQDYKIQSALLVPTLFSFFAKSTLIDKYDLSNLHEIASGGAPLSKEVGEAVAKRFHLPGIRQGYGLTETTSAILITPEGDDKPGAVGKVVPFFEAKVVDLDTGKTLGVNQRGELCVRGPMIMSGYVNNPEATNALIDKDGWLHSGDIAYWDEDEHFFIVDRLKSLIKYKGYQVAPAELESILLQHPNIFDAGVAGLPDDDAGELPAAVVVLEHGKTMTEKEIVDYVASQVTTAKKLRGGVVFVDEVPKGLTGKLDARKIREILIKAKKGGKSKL

| Compound | activity change, negative = inhibition | Potency |
| --- | --- | --- |
| O=C(N[C@H]1CN2CCC1CC2)c1ccc2c(c1)OCCO2 | 0.0842% |  |
| CCSCc1ccccc1OC(=O)NC | 0% |  |
| CON(C)C(=O)Nc1ccc(Cl)cc1 | -5.77% |  |
| CC(C)c1ccc(NC(=O)N(C)C)cc1 |  | 71 µM (active) |
| Nc1ccc2c(c1)Cc1ccccc1-2 |  | 39.7 µM (active) |
| CCOP(=O)(O)C(N)=O | 1.95% |  |
| C[C@H]1[C@@H]2Cc3ccc(O)cc3[C@@]1(C)CCN2C | 2.48% [at 300 µM] |  |
| CCC(C)Cl (stereo not given) | 3.76% |  |
| CCOC(=O)NC(O)C(Cl)(Cl)Cl (stereo not given) | -0.181% [at 52.9 µM] |  |
| O=C(O)COc1cc(Cl)c(Cl)cc1Cl |  | inactive |
| CCC(C)(C)c1ccc(O)c(C(C)(C)CC)c1 |  | inactive |
| CC(C)(C)NCC(O)c1ccccc1Cl (stereo not given) | 1.29% [at 52.9 µM] |  |
| Clc1ccc2ccccc2c1 | -7.03% |  |
| CCCCCCCCCCCC[N+](C)(C)CCOc1ccccc1 |  | inactive |
| CCC1(CC)C(=O)NC(=O)NC1=O | -2.25% [at 52.9 µM] |  |
| C#C[C@]1(O)CC[C@H]2[C@@H]3CCC4=CC(=O)CCC4=C3C=C[C@@]21CC | 6.91% [at 52.9 µM] |  |
| O=C(O)c1cc(Cl)ccc1Cl | 0.661% |  |
| CCC1CCC(=O)O1 (stereo not given) | -0.723% |  |
| COc1ccc(C(O)(c2cncnc2)C2CC2)cc1 (stereo not given) | 0.659% |  |
| Nc1ccccc1C(=O)OCC(O)CO (stereo not given) | 4.2% [at 52.9 µM] |  |

| Compound | activity change, negative = inhibition | Potency |
| --- | --- | --- |
| O=C(Cc1ccccc1)OCCc1ccccc1 |  | 35.6 µM (active) |
| c1ccc2sc(SNC3CCCCC3)nc2c1 |  | 11.1 µM (active) and 22.4 µM (active) |
| NP(N)(=O)NC(=O)c1ccc(F)cc1 | 5.66% [at 52.9 µM] |  |
| C=CC(=O)OCC | 1.44% |  |
| CN(C1CCCCC1)C1CCCCC1 | 3.34% |  |
| CCCCC(CC)CO[N+](=O)[O-] (stereo not given) | 2.37% |  |
| CC[N+]1(CCOC(=O)C(O)(c2ccccc2)c2ccccc2)CCCCC1 | 0.928% [at 52.9 µM] |  |
| CN1C[C@H](C(=O)N[C@]2(C)O[C@@]3(O)[C@@H]4CCCN4C(=O)[C@H](Cc4ccccc4)N3C2=O)C=C2c3cccc4[nH]cc(c34)C[C@H]21 |  | 40.1 µM (active) |
| N#CC(C#N)=C(C#N)C#N | -17% |  |
| COc1cc(C[C@@H](C)N)c(OC)cc1Br | 0.0058% |  |
| CCC[N+](CCC)(CCC)CCC | 2.46% |  |
| CN[C@@H](C)[C@H](O)c1ccccc1 | -0.0848% [at 52.9 µM] |  |
| CC[N+]1(C)CCCC(OC(=O)C(O)(c2ccccc2)c2ccccc2)C1 (stereo not given) | 0.819% [at 52.9 µM] |  |
| CC(C)(C)c1ccc(CCOc2ncnc3ccccc23)cc1 | 4.28% |  |
| C[C@]12C=CC3=C4CCC(=O)C=C4CC[C@H]3[C@@H]1CC[C@@H]2O | -12.3% |  |
| CC(C)(C)NCC(O)c1cc(Cl)c(N)c(C(F)(F)F)c1 (stereo not given) | 2.01% [at 52.9 µM] |  |
| CCCCCBr | 0.118% |  |
| CCOC(C(=O)OCCN(C)C)(c1ccccc1)c1ccccc1 | 1.73% [at 52.9 µM] |  |
| NCCc1cc(O)c(O)cc1O | 1.26% [at 52.9 µM] |  |
| CC(Cc1ccccc1)NCc1ccccc1Cl (stereo not given) | -13.3% [at 52.9 µM] |  |
